Screens: PubChem BioAssay, several laboratories
IEC-6 cytotox – IEC-6 cytotoxicity, counter-screen for KLF5 inhibitors | luminescence viability | 290,000 compounds, 0.78% hits | inhibition, % at 5 µM;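 also: 0% = plate median of test compound wells and 100% = cytotoxic reference compound wells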
aSyn UTR inh – 5' untranslated region of α-synuclein, MLPCN primary screen; alpha-synuclein 5'UTR reporter, inhibitor activity; inhibition, % (tested at 7.5 µM); 300,000 compounds, 0.82% hits; AID 1813; in the data active = inhibition above about 60%; inconclusive = no clear call, values can overlap the other calls;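 also: H4 neuroglioblastoma cells stably carrying SNCA 5'UTR luciferase fusion; 0% = DMSO wells and 100% = positive control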
APP 5UTR inh – APP translation inhibition | SH-SY5Y APP 5'UTR-luciferase reporter, luminescence | inhibition, % at 2 µM | 190,000 compounds, 0.82% hits;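 active = inhibition above a set limit, derived from the sample mean plus 3 SD, cut at about 45% in these data; inconclusive = one replicate passes the limit while the other fails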
KLF5 inhibitor – inhibitors of KLF5 expression | AID 1700 | inhibition, % at 5 µM | 290,000 compounds, 0.23% hits | DLD-1 KLF5 promoter-luciferase reporter, luminescence;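 active = inhibition above a per-plate limit of that plate's mean compound inhibition plus 3 SD, cut at about 60% in these data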;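 also: 0% = DMSO wells and 100% = LY294002 at 200 µM; higher means less KLF5 promoter-driven luciferase light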
Ba/F3 V617F tox – reduce viability of Ba/F3 cells dependent on JAK2V617F; Ba/F3 EpoR-JAK2V617F viability, ATP luminescence; inhibition, % at 5.6 µM; 220,000 compounds, 1.1% hits; AID 1446;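 active = inhibition above the campaign mean plus 3 SD over all tested compounds, cut at about 24% in these data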;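 also: cytokine-independent growth of Ba/F3 cells driven by EpoR plus mutant JAK2; 0% = DMSO-treated cells and 100% = JAK inhibitor I control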
BaF3 tox – reduces parental Ba/F3 cell viability, JAK2V617F counter-screen; CellTiter-Glo ATP luminescence; inhibition, % at 5.6 µM; 220,000 compounds, 1.1% hits;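 active = inhibition above a per-campaign cutoff, the mean inhibition of all tested compounds plus 3 SD, cut at about 27% in these data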;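 also: 0% = DMSO wells and 100% = JAK Inhibitor I control wells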
IEC-6 tox confirm – IEC-6 cytotoxicity, confirmation assay; inhibition, % at 5 µM; 1,900 compounds, 63% hits; shares compounds with IEC-6 cytotox; IEC-6 rat intestinal epithelial viability, luminescence; AID 1907;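 also: 0% = vehicle and 100% = reference cytotoxic drug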
An asterisk follows results filed as active; ? = inconclusive; . = no result given. Compounds with a hit are over-represented: about 2.2% of the library has one in this group of screens. Rule as the data show it, unless noted: active = inhibition above about 22%; inactive = the rest.

SMILES	IEC-6 cytotox	aSyn UTR inh	APP 5UTR inh	KLF5 inhibitor	Ba/F3 V617F tox	BaF3 tox	IEC-6 tox confirm
CCCCN(Cc1ccc(C(=O)N[C@H](C(=O)O)C(C)C)cc1)C(=O)C(c1ccccc1)c1ccccc1	.	2.1	.	.	.	.	.
Cc1cc(NC(=O)CSc2ccccc2)no1	0.2	-42.9	-9.4	-16.3	0.9	5.9	.
O=C(N/N=C/c1ccccn1)c1ccc(Cl)c(Cl)c1	22.5*	-20.3	.	-4.3	.	.	11.4
CCC(=O)N1CCN(c2ccc(NC(=S)NC(=O)c3cc4ccccc4o3)cc2)CC1	-4.1	-56.9	.	-49.0	.	.	.
COc1ccc(-n2c(=S)[nH]c3cc(C(=O)Nc4ccc(F)cc4)ccc3c2=O)c(OC)c1	31.6*	-141.9	.	50.2	.	.	17.7
Cc1nc2sccn2c(=O)c1S(=O)(=O)Nc1ccc(N2CCN(S(C)(=O)=O)CC2)cc1	-2.4	22.1	.	0.5	.	.	.
Cc1ccc(C(C)C)c(OCC(=O)N/N=C2\CC(=O)CC(C)(C)C2)c1	4.8	.	.	1.1	.	.	.
CCCNC(=O)c1ccccc1NC(=O)c1ccc2c(c1)NC(=O)C(C)S2 (configuration not stated)	41.5*	-96.1	.	34.7	.	.	21.4
CCOC(=O)c1sc(Nc2nc(C)cc(OC)n2)nc1C	6.4	-24.9	-5.6	-19.7	5.3	10.1	.
O=C(CC1CC2CCC1C2)Nc1nc(-c2ccccn2)cs1 (configuration not stated)	28.7*	-15.3	-37.2	-34.3	4.0	7.2	6.4
CCN(CC)c1ccc(/C=N/NC(=O)c2ccco2)c(O)c1	21.7	10.6	.	-81.5	-0.4	0.7	.
COc1ccc(CNC(=O)c2nc(S(=O)(=O)Cc3ccccc3)ncc2Cl)cc1	49.7*	?	.	20.0	.	.	22.4*
O=C(N/N=C/c1c[nH]c2ccccc12)c1[nH]c2ccc(Br)cc2c1-c1ccccc1	81.9*	-26.4	91.9*	43.7	76.2*	68.4*	63.1*
COc1ccc2[nH]c(C(=O)N/N=C/c3ccccc3OC)cc2c1	5.4	-119.0	.	28.7	.	.	.
Cc1ccc(C(=O)Nc2ccc(C(=O)N/N=C/c3ccc(C)o3)cc2)cc1	-1.0	-19.7	.	-33.3	.	.	.
Cc1ccc(C(=O)N2c3ccccc3OCC2C)cc1 (configuration not stated)	-7.1	3.1	.	4.7	.	.	.
O=C(Nc1ccc(S(=O)(=O)N2CCCC2)cc1)Nc1ccc(F)cc1F	1.7	-3.7	.	-39.5	.	.	.
Cc1ccc(CS(=O)(=O)c2ncc(Cl)c(C(=O)Nc3ccc(OC(F)F)cc3)n2)cc1	31.3*	?	.	9.6	.	.	14.6
O=C(Cc1ccc(-c2ccccc2)cc1)NCc1cccnc1	25.1*	-47.5	-40.0	-0.6	17.6	19.6	25.0*
O=C(CSc1cccc[n+]1[O-])CSc1cccc[n+]1[O-]	55.2*	9.9	0.9	-15.3	5.6	6.8	11.9
O=C(NCc1ccccc1)c1c(Cl)nc(Cl)c(Cl)c1Cl	23.3*	99.2*	.	-14.3	.	.	-3.9
C#Cc1ccc([C@H]2C=C(C(=O)NCc3ccccc3)O[C@@H](OCc3ccc(CO)cc3)C2)cc1	.	15.8	.	.	.	.	.
CCCCNc1cc(C)nc(NCc2ccccc2)n1	23.3*	-17.3	-12.1	-7.8	49.5*	45.4*	1.5
CCOC(=O)N1CCN(c2c(N3CCN(c4ccccc4F)CC3)c(=O)c2=O)CC1	-4.8	3.5	.	-7.6	-4.7	0.7	.
COC(=O)c1ccc(CSc2nnc(Nc3ccc(OC)cc3)s2)o1	3.6	10.9	26.2	-25.7	-1.4	2.8	.
SMILES	IEC-6 cytotox	aSyn UTR inh	APP 5UTR inh	KLF5 inhibitor	Ba/F3 V617F tox	BaF3 tox	IEC-6 tox confirm
CC1CCCN(S(=O)(=O)c2ccc(C(=O)Nc3nnc(-c4ccco4)o3)cc2)C1 (configuration not stated)	25.0*	56.9	.	50.6	.	.	16.3
Cc1cc2c(cc1S(=O)(=O)N1CCOCC1)NC(=O)CO2	-2.8	20.3	.	-3.1	.	.	.
O=C(CSc1cccc[n+]1[O-])c1cc2ccccc2o1	25.4*	-101.1	-30.8	-28.5	-1.9	-0.2	-1.8
c1cnc2c(c1)ccc1cccnc12	69.6*	84.9*	31.8	47.2	7.2	3.5	79.9*
O=C(CN1C(=O)NC2(CCCC2)C1=O)NNC(=O)c1ccc(Br)cc1	.	-15.6	.	.	.	.	.
O=C(NCCS(=O)(=O)N1CCC2(CC1)OCCO2)c1ccccc1	.	-9.0	.	.	.	.	.
CCC1CCCCN1S(=O)(=O)c1ccc(NC(=O)c2nc(S(C)(=O)=O)ncc2Cl)cc1 (configuration not stated)	94.1*	51.3	.	8.4	.	.	21.5
Cc1ccccc1NC(=O)C(Cl)=C(Cl)Cl	4.6	-20.5	1.0	-10.7	-3.5	-6.1	.
Cc1cc(NS(=O)(=O)c2c(C)[nH]c(=O)[nH]c2=O)ccc1Br	-5.2	2.7	.	-44.3	.	.	.
CC(=O)c1c(-c2ccccc2)c2cc(Cl)ccc2n(C)c1=O	22.5*	27.9	.	-2.0	.	.	6.9
O=C(Nc1nc2ccccc2[nH]1)c1ccc(F)cc1	6.5	28.1	-107.0	-15.1	3.6	8.4	.
COc1ccc(-n2nc(C#N)c(Cl)cc2=O)cc1	29.1*	.	94.9*	-20.3	8.3	2.0	19.8
O=S(=O)(c1ccc2c(c1)nc(COc1ccc(Cl)cc1)n2CC1CCCO1)N1CCOCC1 (configuration not stated)	36.7*	38.5	-3.7	-15.1	33.2*	56.4*	-7.7
CCCn1c(C)cc(C(=O)COc2ccc(C)nc2[N+](=O)[O-])c1C	-4.7	-5.2	-5.2	-10.2	1.5	7.1	.
C/C(=N/NC(=O)c1ccncc1)c1ccccc1	-5.3	-25.2	.	-19.4	.	.	.
COC(=O)COc1ccc(/C=N/NC(=O)CN(c2ccccc2OC)S(=O)(=O)c2ccccc2)cc1	49.0*	20.1	.	-12.1	.	.	-8.4
COc1ccc2oc(-c3ccccc3[N+](=O)[O-])cc(=O)c2c1	44.1*	6.8	2.0	-27.8	65.3*	53.0*	47.7*
CCC(CC)c1nnc(NC(=O)CCc2ccccc2OC)s1	2.3	6.5	.	-30.7	.	.	.
COc1ccc(C(=O)n2c(-c3ccco3)nc3ccccc32)cc1	47.6*	-100.5	50.1*	24.7	10.3	8.2	35.8*
Cc1ccccc1Oc1nc2c(C)cccn2c(=O)c1/C=C(\C#N)C(=O)NC1CCS(=O)(=O)C1 (configuration not stated)	55.2*	20.8	.	10.6	-6.3	-0.4	29.3*
COc1ccc(-c2cc(=O)c3ccccc3o2)cc1	.	-216.0	.	.	.	.	.
O=C(O)CCC(=O)NNc1ncnc2ccccc12	3.7	14.4	-15.7	-32.4	-2.0	10.3	.
CCc1ccc2c(c1)C1(C(=O)N2)N2CCCC2C(C(=O)c2ccc3ccccc3c2)C12C(=O)Nc1ccccc12 (configuration not stated)	-8.7	-127.1	-19.3	0.8	-2.7	4.5	.
COc1cccc2c1O/C(=N\O)C(C(=O)Nc1ccc(C)cc1)C2 (configuration not stated)	51.7*	-30.6	.	24.3	.	.	32.9*
Cc1ccccc1OCCOC(=O)c1c(-c2ccccc2)noc1C	53.5*	-16.3	.	38.4	.	.	27.6*
Cc1ccc2nc(SCC(=O)NCc3ccccc3)nc(=O)n2c1	.	6.0	.	.	.	.	.
